Measured values taken from PubChem BioAssay (NCATS).
Where “and” joins values, the source holds several entries; their conditions need not be identical. Equal values may be shown once. Records with an inconclusive call do not appear. Entries that show only a call come without a potency. Calls of active or inactive are those of the source. Calls come from the whole dose curve; as a rule, active = well fitted curve in the direction sought with a large enough effect; inconclusive = small, poorly fitted or top-dose-only effect, or another doubt; inactive = no such curve, though single readings can be large; an effect the other way counts as inactive or inconclusive.

Experiments:
[1] = OV-KATE Cancer Cell Toxicity qHTS against the NCATS CANVASS Library (AID 1347345); conditions: OV-KATE cells viability, CellTiter-Glo luminescence, 72 h; series mostly up to 38.3 µM; note: potency is the fitted concentration of half-maximal effect
Method in brief: (§1)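 Following a 4 h pre-incubation of 1000 seeded cells, compounds were pinned in an 11-pnt dilution series and left for 72 h; viability then came from CellTiter-Glo.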

[2] = SW1088 Cancer Cell Toxicity qHTS against the NCATS CANVASS Library (AID 1347350); conditions: SW1088 viability, CellTiter-Glo luminescence, 72 h; series mostly up to 38.3 µM; note: nearly all actives have a fitted effect of over 75% in size; note: potency is the fitted concentration of half-maximal effect
Method in brief: as §1

[3] = UWB1.289-WTBRCA1 Cancer Cell Toxicity qHTS against the NCATS CANVASS Library (AID 1347354); conditions: UWB1.289-WTBRCA1 viability, CellTiter-Glo luminescence, 72 h; series mostly up to 38.3 µM
Method in brief: (§2)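 1000 cells/well, 4 h pre-incubation 37 °C/5% CO2; 11-pnt titration; 72 h; CellTiter-Glo 15 min RT, luminescence.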

[4] = HEK-293 Cancer Cell Toxicity qHTS against the NCATS CANVASS Library (AID 1347355); conditions: HEK-293 viability, CellTiter-Glo luminescence, 72 h; series mostly up to 46.1 µM; note: nearly all actives have a fitted effect of over 65% in size; note: potency is the fitted concentration of half-maximal effect
Method in brief: as §2

[5] = KB-8-5-11 Cancer Cell Toxicity qHTS against the NCATS CANVASS Library (AID 1347364); conditions: KB-8-5-11 MDR cells viability, CellTiter-Glo, 72 h; series mostly up to 46.1 µM; note: nearly all actives have a fitted effect of over 75% in size; note: potency is the fitted concentration of half-maximal effect
Method in brief: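 CellTiter-Glo luminescence after 72 h exposure; 500 KB-8-5-11 cells/well, DMEM/10% FBS, 37C, 5% CO2; compounds in 11-pt qHTS. Follow-up confirmation included medium with 1uM tariquidar.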

[6] = SDT Cancer Cell Toxicity qHTS against the NCATS CANVASS Library (AID 1347365); conditions: SDT dog glioma viability, ATP luminescence, 72 h; series mostly up to 46.1 µM; note: nearly all actives have a fitted effect of over 60% in size; note: potency is the fitted concentration of half-maximal effect
Method in brief: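 Luminescent ATP read-out (CellTiterGlo) after 72 hr compound exposure of dog glioma SDT cells, 500 per well. Eleven-point titrations; bortezomib titration run alongside as control.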

[7] = KB-3-1 Cancer Cell Toxicity qHTS against the NCATS CANVASS Library (AID 1347366); conditions: KB-3-1 viability, CellTiter-Glo luminescence, 72 h; series mostly up to 46.1 µM; note: nearly all actives have a fitted effect of over 75% in size; note: potency is the fitted concentration of half-maximal effect
Method in brief: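 Cytotoxicity toward KB-3-1 cells (500/well, DMEM + 10% FBS) was scored by CellTiter-Glo luminescence following 72 hr exposure at 37C, with bortezomib titrated as control.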

[8] = G06 Cancer Cell Toxicity qHTS against the NCATS CANVASS Library (AID 1347368); conditions: G06 dog glioma cells, viability ATP luminescence, 72 h; series mostly up to 46.1 µM; note: nearly all actives have a fitted effect of over 60% in size; note: potency is the fitted concentration of half-maximal effect
Method in brief: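 ATP luminescence (CellTiterGlo) readout of cytotoxicity. Canine G06 glioma cells, 500/well, 72 hr incubation at 37C with compounds; bortezomib titration served as control.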

[9] = MCF7 Cancer Cell Toxicity qHTS against the NCATS CANVASS Library (AID 1347369); conditions: MCF7 viability, ATP luminescence (CellTiter-Glo), 72 h; series mostly up to 46 µM
Method in brief: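 This 72 hr qHTS scored MCF7 viability by CellTiterGlo luminescence, with 500 cells/well; bortezomib titration ran as control.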

[10] = qHTS for ATAD5 Antagonist screened against the NCATS CANVASS Library (AID 1347370); conditions: HEK293T-ATAD5-luc, 5-FUrd stimulated, luminescence, 16 h; series mostly up to 46.1 µM; note: nearly all actives have a fitted effect of over 65% in size; note: potency is the fitted concentration of half-maximal effect
Method in brief: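 HEK293T-ATAD5 luc reporter, 2000 cells/well; 5hr attach; cpd + 10 uM 5-FUrd; 16hr 37C, 5% CO2. Readouts: CellTiter-Fluor fluorescence (1hr), then Amplite luciferase luminescence (30min RT).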

[11] = J3T Cancer Cell Toxicity qHTS against the NCATS CANVASS Library (AID 1347371); conditions: J3T dog glioma viability, ATP luminescence, 72 h; series mostly up to 46.1 µM
Method in brief: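 Dog glioma J3T, 500 cells/well; cpd 11-pt qHTS; 72 hr, 37C/5% CO2; CellTiterGlo ATP luminescence readout.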

[12] = molecular target: Nuclear receptor subfamily 1 group I member 3 (Homo sapiens) (UniProt Q14994); assay: qHTS for Constitutive Androstane Receptor (CAR) Antagonist screened against the NCATS CANVASS Library (AID 1347372); conditions: HepG2-hCAR-CYP2B6 luciferase, CITCO-stimulated antagonist mode; series mostly up to 46.1 µM; note: potency is the fitted concentration of half-maximal effect
Nuclear receptor subfamily 1 group I member 3 (Homo sapiens), sequence (Q14994 whole entry, looked up): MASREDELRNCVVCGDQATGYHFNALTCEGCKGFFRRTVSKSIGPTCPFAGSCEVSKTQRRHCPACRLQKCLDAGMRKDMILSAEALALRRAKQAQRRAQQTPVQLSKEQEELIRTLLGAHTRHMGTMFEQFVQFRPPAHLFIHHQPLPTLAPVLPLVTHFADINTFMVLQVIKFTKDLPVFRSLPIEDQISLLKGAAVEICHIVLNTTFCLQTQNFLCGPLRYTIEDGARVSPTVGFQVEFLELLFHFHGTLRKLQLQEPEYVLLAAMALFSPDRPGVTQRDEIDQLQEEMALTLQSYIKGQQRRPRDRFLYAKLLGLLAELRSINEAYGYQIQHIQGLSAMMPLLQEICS
Method in brief: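 Antagonist mode: compound added alongside 50 nM CITCO to HepG2-hCAR-CYP2B6 reporter cells, 24hr at 37C. Viability by CellTiter-Fluor fluorescence, then CAR-driven luciferase by ONE-Glo luminescence.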

[13] = qHTS for H2AX Agonists against the NCATS CANVASS Library (AID 1347378); conditions: CHO-K1 H2AX phosphorylation, HTRF TR-FRET, 3 h; series mostly up to 76.9 µM;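 note: phospho-H2AX S139 level in CHO-K1 lysates by TR-FRET emission ratio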; note: potency is the fitted concentration of half-maximal effect
Method in brief: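 Signal is the 665/620 nm emission ratio from europium cryptate and d2 antibody pair, rising with S139-phosphorylated H2AX. CHO-K1 cells saw test agents for 3 hr at 37C; detection ran 24 hr at room temperature.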

[14] = qHTS for Inflammasome Signaling Inhibitors: IL-1-beta AlphaLISA screen against the NCATS CANVASS Library (AID 1347379); conditions: THP-1 LPS/ATP, IL-1B AlphaLISA secretion, 16 h; series mostly up to 57.5 µM;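 note: human THP-1 cells primed with LPS then triggered with ATP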;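 for potency: secreted IL-1B measured as AlphaLISA emission at 615 nm; potency is the fitted concentration of half-maximal effect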
Method in brief: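 THP-1, 1 hr compound pre-incubation, then LPS 250 ng/mL + ATP 1.25 mM (final); 16 hr total with compound; IL-1B AlphaLISA, ex 680/em 615 nm; 11-point qHTS, up to 57.5 uM final.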

[15] = Secretion counterscreen for inhibitors of the SERCaMP assay screened against the NCATS CANVASS Library (AID 1347390); conditions: SH-SY5Y constitutive GLuc secretion, luminescence, 20 h; series mostly up to 76.6 µM;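 note: light from luciferase secreted into medium read as a measure of general secretion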; note: potency is the fitted concentration of half-maximal effect
Method in brief: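 Natural products are titrated in an 11-point series up to 77 uM onto SH-SY5Y-GLuc STOP cells for 20 h. Secreted reporter activity is measured as coelenterazine-driven luminescence, with Brefeldin A on each plate.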

[16] = qHTS for inhibitors of ER calcium dysfunction: SERCaMP assay screened against the NCATS CANVASS Library (AID 1347393); conditions: SH-SY5Y GLuc-SERCaMP (Gaussia luciferase released on ER calcium loss) secretion, thapsigargin, luminescence; series mostly up to 76.6 µM; note: nearly all actives have a fitted effect of over 40% in size; note: potency is the fitted concentration of half-maximal effect
Method in brief: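 Thapsigargin-induced ER calcium depletion drives GLuc-SERCaMP secretion from SH-SY5Y cells; compounds given 16 h beforehand were scored by lowered coelenterazine luminescence after 4 h challenge.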

[17] = qHTS for inhibitors of Wild type Zika virus screened against the NCATS CANVASS Library (AID 1347396); conditions: Vero cells, Zika virus CPE, CellTiter-Glo, 72 h; series mostly up to 45.9 µM;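 note: ATP luminescence of surviving cells so rescue from viral cell killing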
Method in brief: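 Luminescent CellTiter Glo read-out of virus-induced cytotoxicity, 72 h post-infection, in Vero 766 cells. Compounds were tested at 11 concentrations; uninfected, vehicle-treated wells defined 100% inhibition.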

[18] = tested on: NAD(P)H diaphorase (Clostridium kluyveri); assay: Diaphorse counterscreen qHTS: Assay Interference Panel against the NCATS CANVASS Library (AID 1347362); conditions: Diaphorase enzyme, resazurin to resorufin fluorescence; series mostly up to 57.5 µM
Method in brief: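 Counterscreen for coupling-enzyme interference: resorufin fluorescence from resazurin/NADH turnover, read after 5 min at room temperature. Compounds were tested over an 11-point series after 15 min dark preincubation with diaphorase in PBS-Tween.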

[19] = qHTS for ATAD5 Agonist screened against the NCATS CANVASS Library (AID 1347367); conditions: HEK293T ATAD5-luciferase reporter, luminescence, 16 h; series mostly up to 46.1 µM;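 note: luciferase reporter driven by ATAD5 which rises upon DNA damage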
Method in brief: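 Genotoxicity was scored as increased ATAD5-luciferase luminescence in HEK293T after 16hr of exposure, with cell viability measured by fluorescence beforehand in the same well.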

[20] = qHTS for Hypoxia signaling pathway (HIF-1) antagonists against the NCATS CANVASS Library (AID 1347374); conditions: HRE-bla ME-180 cells, HIF-1 beta-lactamase reporter, CoCl2; series mostly up to 38.3 µM; note: nearly all actives have a fitted effect of over 60% in size; note: potency is the fitted concentration of half-maximal effect
Method in brief: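 Beta-lactamase reporter under HRE control in ME-180 cells; CoCl2 stimulus (60 uM solution as added), compounds 11-pt qHTS, 17 h 37C. CCF4 dye 2 h RT, 460/530 nm emission. CellTiter-Glo viability in same wells.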

Row | SMILES | Potency [1] | Potency [2] | Potency [3] | Potency [4] | Potency [5] | Potency [6] | Potency [7] | Potency [8] | Potency [9] | Potency [10] | Potency [11] | Potency [12] | Potency [13] | Potency [14] | Potency [15] | Potency [16] | outcome [17] | Potency [18] | Potency [19] | Potency [20]
1 | CC[C@@H](c1cc(OC)c(OC)cc1OC)[C@H](C)[C@@H](/C(C)=C/c1cc(OC)c(OC)cc1OC)c1cc(OC)c(OC)cc1OC | inactive | 11.9 µM (active) | inactive | 16.6 µM (active) | inactive | inactive | inactive | inactive | inactive | 13.2 µM (active) | inactive | inactive | inactive | inactive | inactive | 2.43 µM (active) and 19.3 µM (active) | inactive | – | – | –
2 | C=C1C(=O)O[C@H]2[C@H]1CCC(C)=C1CC[C@@](C)(O)[C@@H]12 | 11.8 µM (active) | 14.9 µM (active) | – | 9.35 µM (active) | 23.5 µM (active) | 26.4 µM (active) | – | 16.6 µM (active) | – | – | – | inactive | 27.3 µM (active) | 9.68 µM (active) | 34.3 µM (active) | 2.72 µM (active) | inactive | inactive | – | –
3 | C=C1C[C@H]2O[C@@H]3[C@@H]4[C@H](CC[C@@](C)(O)[C@@H]42)[C@H](C)COC3(C)[C@@H](OC(=O)CCCCCCC)C[C@H]1O (stereo not given in full) | – | – | inactive | 23.5 µM (active) | – | – | – | – | – | inactive | inactive | inactive | inactive | – | inactive | – | inactive | – | inactive | –
4 | CC(C)[C@@H]1CC(=O)c2coc3c2[C@H]1C[C@@H](C)C3=O | inactive | – | inactive | – | – | – | – | inactive | inactive | inactive | inactive | inactive | inactive | inactive | inactive | inactive | inactive | inactive | inactive | –
5 | COc1cc(C2C3=C(Cc4cc5c(cc42)OCO5)C(=O)OC3)cc(OC)c1OC (stereo not given) | inactive | inactive | – | 0.059 µM (active) | 0.105 µM (active) | 0.118 µM (active) | 0.105 µM (active) | 0.0935 µM (active) | – | inactive | – | 0.117 µM (active) | inactive | inactive | inactive | inactive | inactive | inactive | inactive | inactive
6 | CC[C@@H]1[C@H](C)[C@H](c2cc(OC)c(OC)cc2OC)[C@@H](C)[C@H](c2cc(OC)c(OC)cc2OC)[C@]12C=C(OC)C(=O)C=C2OC | – | 21.1 µM (active) | inactive | 26.4 µM (active) | – | – | – | – | inactive | 23.4 µM (active) | inactive | inactive | – | – | – | – | – | – | – | –
7 | CC1=C[C@H]2[C@H]3C(=O)C(c4ccc(O)cc4)=C[C@@]3(c3ccc(O)cc3)[C@@H]1C(=O)[C@]2(C)O | inactive | inactive | – | 0.235 µM (active) | 3.72 µM (active) | 0.209 µM (active) | 0.332 µM (active) | 0.235 µM (active) | inactive | inactive | – | 0.933 µM (active) | inactive | inactive | – | inactive | – | inactive | inactive | inactive
8 | O[C@H]1C=C2[C@H]3CN(Cc4cc5c(cc43)OCO5)[C@H]2C[C@@H]1O | – | inactive | inactive | 5.26 µM (active) | 10.5 µM (active) | 7.43 µM (active) | 13.2 µM (active) | 6.62 µM (active) | inactive | – | – | 13.2 µM (active) | inactive | inactive | 38.4 µM (active) | inactive | inactive | inactive | – | 13.3 µM (active)
9 | COc1ccc([C@@H]2c3cc4c(cc3C[C@H](C)C2C)OCO4)cc1OC (stereo not given in full) | inactive | – | inactive | – | 3.72 µM (active) | – | – | – | inactive | – | inactive | inactive | inactive | inactive | – | inactive | inactive | inactive | inactive | –
10 | C[C@H](c1cnc(N)[nH]1)c1ccc(O)c2[nH]cc(-c3cnc(-c4c[nH]c5ccccc45)c(=O)[nH]3)c12 | inactive | inactive | inactive | – | inactive | – | inactive | – | inactive | inactive | inactive | inactive | inactive | – | inactive | – | inactive | – | – | –
11 | C[C@H](CCC(O)C(C)(O)CO)[C@@]1(O)CC[C@@]2(C)C3=C(CC[C@@]21C)[C@@]1(C)CCC(OC(=O)CCC(=O)O)C(C)(C)[C@@H]1CC3 (stereo not given in full) | inactive | – | inactive | inactive | inactive | inactive | inactive | inactive | inactive | inactive | inactive | inactive | – | inactive | inactive | inactive | – | inactive | – | 14.9 µM (active)
12 | C=C[C@]1(C)CC[C@@H]([C@H](C)C(=O)/C=C/C(C)(C)O)O1 | inactive | inactive | inactive | – | inactive | – | inactive | – | inactive | – | – | inactive | inactive | inactive | inactive | – | inactive | inactive | – | inactive
13 | CC[C@H]1[C@@H](C)[C@@H](c2cc(OC)c(OC)cc2OC)[C@H](C)[C@@H](c2cc(OC)c(OC)cc2OC)[C@@]12C=C(OC)C(=O)C=C2OC | – | 11.9 µM (active) | – | 14.8 µM (active) | 29.6 µM (active) | – | – | – | inactive | – | inactive | inactive | – | – | – | 0.86 µM (active) | – | – | inactive | –
